TDP1 cell noCPT = qHTS for Inhibitors of human tyrosyl-DNA phosphodiesterase 1 (TDP1): qHTS in cells in absence of CPT. DT40 Tdp1-/- hTDP1 cells, no CPT, ATP luminescence, 48 h. Potency, µM (titrated, usually from 46.2 µM), without a hit: top-dose activity change, negative = growth inhibition, most hits filed as inhibitors. 15% of 420,000 active; also: potency is read from the fitted curve at half-maximal effect; nearly all actives have a fitted effect of over 55% in size
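Chicken DT40 Tdp1-/- cells complemented with human TDP1, screened without camptothecin (DMSO vehicle only), 400 cells/well. Compounds pin-transferred, cells incubated at 37 °C for at least 48 hr. Growth read as ATP-dependent luminescence (CellTiter-Glo, 30 min at RT).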
IL1B secr inh = qHTS for Inhibitors of Inflammasome Signaling: IL-1-beta AlphaLISA Primary Screen | activity change, % at 57.5 µM | 4.7% of 360,000 active | THP-1 LPS/ATP IL-1B secretion, AlphaLISA, 16 h; active compounds read low; in the data active = activity change below about -50%; inconclusive = mostly about -30% to -49%
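THP-1 cells pretreated 1 hr with compounds (up to 57.5 uM final), then stimulated with LPS (250 ng/mL final) plus ATP (1.25 mM final); secreted IL-1B measured by AlphaLISA after 16 hr, decreased signal indicating inhibition.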
VP16 counter = VP16 counterscreen qHTS for inhibitors of ROR gamma transcriptional activity | Drosophila S2 Gal4-VP16 UAS-luciferase, luminescence, 20 h | Potency, µM (series often up to 53.6 µM), inactives show at the top dose activity, negative = inhibition, hits mostly inhibitors | 3.5% of 310,000 active | AID 2546, 2010;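 also: Gal4-VP16 expression switched on by copper sulfate through the metallothionein promoter; potency is read from the fitted curve at half-maximal effect; nearly all actives have a fitted effect of over 50% in size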
ELG1 DNA repair = qHTS screen for small molecules that inhibit ELG1-dependent DNA repair in human embryonic kidney (HEK293T) cells expressing luciferase-tagged ELG1; 2.3% of 330,000 active; Potency, µM (series often up to 46.1 µM), for the others: top-dose activity change, negative = inhibition, actives largely listed as inhibitors; HEK293T ELG1-luciferase reporter, luminescence, 16 h; DNA damage induced by 5-fluorouridine; also: potency is read from the fitted curve at half-maximal effect; nearly all actives have a fitted effect of over 55% in size
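In this reporter screen, reduction of luminescence relative to DMSO vehicle indicated activity. Compounds and 5-fluorouridine were added together to 2,000 cells per well, incubated for 16 hr at 37 °C, then developed with ONE-Glo.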
DT40 TDP1 CPT = qHTS for Inhibitors of human tyrosyl-DNA phosphodiesterase 1 (TDP1): qHTS in cells in presence of CPT. chicken DT40 Tdp1-/-;hTDP1 cells + 20 nM CPT, ATP luminescence, 48 h. Potency, µM (doses to about 46.2 µM), inactives show at the top dose activity change, negative = growth inhibition, actives largely listed as inhibitors. 12% of 420,000 active; also: potency is read from the fitted curve at half-maximal effect; nearly all actives have a fitted effect of over 55% in size
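Chicken DT40 Tdp1-/- cells stably complemented with human TDP1 were seeded at 400 cells/well in medium containing 20 nM camptothecin, exposed to pin-transferred compounds, and grown at 37 °C for at least 48 hr. Viability was read as ATP luminescence.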
RORgamma inh = qHTS for inhibitors of ROR gamma transcriptional activity | Drosophila S2 Gal4-RORgamma UAS-luciferase reporter, 20 h | 5.4% of 310,000 active | Potency, µM (top dose mostly 53.6 µM), without a hit: at the top dose activity change, negative = inhibition, most hits filed as inhibitors | AID 2551, 2010 | Nuclear receptor ROR-gamma (Mus musculus), P51450; also: potency is read from the fitted curve at half-maximal effect; nearly all actives have a fitted effect of over 60% in size
Target sequence (P51450 whole entry, looked up, the tested form may be a part): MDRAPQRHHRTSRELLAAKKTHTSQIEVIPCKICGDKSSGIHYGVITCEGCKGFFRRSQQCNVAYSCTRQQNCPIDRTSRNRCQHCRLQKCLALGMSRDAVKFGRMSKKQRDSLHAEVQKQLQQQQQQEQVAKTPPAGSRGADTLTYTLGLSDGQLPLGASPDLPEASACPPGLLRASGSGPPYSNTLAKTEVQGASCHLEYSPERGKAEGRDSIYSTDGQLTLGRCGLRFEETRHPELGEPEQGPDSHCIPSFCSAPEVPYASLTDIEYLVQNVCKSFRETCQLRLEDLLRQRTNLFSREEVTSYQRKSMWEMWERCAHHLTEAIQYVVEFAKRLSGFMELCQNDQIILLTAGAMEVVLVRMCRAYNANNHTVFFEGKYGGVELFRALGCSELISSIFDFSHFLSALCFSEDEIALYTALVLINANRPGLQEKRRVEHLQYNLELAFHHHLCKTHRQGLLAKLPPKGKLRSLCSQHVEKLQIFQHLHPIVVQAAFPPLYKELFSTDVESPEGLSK
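Luminescence from a UAS-regulated Photinus luciferase reporter in stably transfected Drosophila Schneider cells is measured; decreased signal marks ROR gamma inhibition. Fusion expression is induced by 700 uM copper sulfate for 20 hr.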
The depositor's hits bear a star; ? = inconclusive; . = no result shown; [ ] = remark or other dose. Shown are actives, neighbours in structure and some others; about 21% of the full set was active somewhere. Unless noted, calls follow the shape of the dose curve; as a rule, active = well fitted curve in the direction sought with a large enough effect; inconclusive = small, poorly fitted or top-dose-only effect, or another doubt; inactive = no such curve, though single readings can be large; an effect the other way counts as inactive or inconclusive. % is scaled to controls: 0 for no effect and ±100 for the full control effect.

SMILES	TDP1 cell noCPT	IL1B secr inh	VP16 counter	ELG1 DNA repair	DT40 TDP1 CPT	RORgamma inh
COC(=O)COc1cccc2c(=O)n(CC(=O)NCCc3ccccc3)ccc12	-1%	-7	-4%	-1%	-3%	-1%
COc1cccc(-c2ccc3c(c2)O[C@H](CN(C)C(=O)c2ccccc2F)[C@H](C)CN([C@H](C)CO)S3(=O)=O)c1	21µM*	-29	.	.	?	.
Cc1ccc(C2(CC(=O)Nc3nccs3)CCOC(C(C)C)C2)cc1 (stereo not drawn)	-8%	0	?	-16%	1%	-88%
COc1cccc(NC(=O)c2ccc(S(=O)(=O)NCc3cccnc3)cc2)c1	?	50	-25%	?	?	?
CNNC(=S)NCCC1=CCCCC1	2%	4	?	13%	-12%	?
O=C(COc1ccccc1-c1ccccc1)NCCN1C(=O)S/C(=C\c2cccnc2)C1=O	16µM*	-1	20µM*	?	16µM*	-42%
CN(c1ccccc1)S(=O)(=O)c1cccc(NC(=O)C2CCCO2)c1 (stereo not drawn)	-25%	-11	.	-9%	-19%	.
Cc1cccc(CNC(=O)c2ccc(NC(=O)N3CC(C)Sc4ccccc43)cc2)c1 (stereo not drawn)	16µM*	.	.	.	21µM*	.
C[C@H]1CN([C@@H](C)CO)C(=O)c2cccc(NC(=O)Nc3ccc(C(F)(F)F)cc3)c2O[C@@H]1CN(C)C(=O)Nc1ccc(F)cc1	5.8µM*	1	.	?	5.2µM*	.
O=C1CCC(C(=O)Nc2cc(C(F)(F)F)ccc2-n2cncn2)=NN1	-3%	39	0%	-7%	-4%	12%
O=C(NC(=S)Nc1ccccn1)c1ccco1	?	0	?	?	13µM*	13µM*
CC(=O)c1cccc(NC(=S)NCCC2=CCCCC2)c1	15µM*	-16	7.1µM*	-4%	16µM*	7.1µM*
NC(=O)C1(N2CCCCC2)CCN(C(=O)Nc2ccc(F)cc2F)CC1	-2%	.	.	.	5%	.
COc1cc2c(cc1O)-c1ccccc1CN(C)C2	3%[9.04 µM]	.	-3%	.	19%[9.04 µM]	-7%
Cc1cccc(Nc2c(-c3ccc(O)cc3)nc3ncccn23)c1	?	-4	28%	4%	?	2%
CC1CN(C(=O)CCC(=O)NCc2ccccc2)c2cc(Cl)ccc2O1 (stereo not drawn)	?	-25	4%	18%	-20%	14%
N[C@H](C(=O)O)[C@H](OCc1ccccc1)C(=O)O	-6%	.	2%	.	0%	-7%
COc1ccc(/C=C\c2onc(C)c2S(=O)(=O)N2CCC(C(=O)Nc3cccc(OC)c3)CC2)cc1	16µM*	.	.	.	15µM*	.
COc1ccc(N2CCN(S(=O)(=O)c3ccc4c(c3)CC(C)N4C(=O)C3CC3)CC2)cc1 (stereo not drawn)	-1%	34	-2%	?	-3%	14%
COc1ccc(/C=C2\C(=O)OCc3cc(OC)c(OC)cc32)cc1OC	-35%	-51*	-1%	1%	?	-3%
Cc1occc1C(=O)NNC(=S)Nc1cccc([N+](=O)[O-])c1	23µM*	29	-2%	6%	?	-42%

Screening results deposited in PubChem BioAssay by National Center for Advancing Translational Sciences (NCATS).
